FXN GAA850 act: frataxin GAA850 promoter activation; actives 0.56% (n = 360,000); HEK293 lucGAA850 FXN promoter luciferase reporter, 24 h; percent of 10 µM SAHA response; activation, % at 6 µM;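 active = activation above the average of all compounds screened plus 3 SD, cutoff fixed separately per campaign, cut at about 7.5% in these data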;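 note: 0% = DMSO wells and 100% = 10 µM SAHA wells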
HSF1 activator: increases HSF-1 driven luciferase reporter signal; activation, % at 9 µM; actives 1.7% (n = 300,000); NIH3T3-HGL HSF-1 luciferase reporter, MG132, 8 h; 100% = twice DMSO control signal; AID 504408;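 active = mean replicate activation of at least 50% with a set share of replicates each reaching 50%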;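 note: 0% = median of the neutral control wells and 100% = twice that signal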
HSF1 inhib: HSF1 inhibition. NIH3T3-HGL HSE-luciferase, MG132-induced, luminescence 8 h; stronger effect = lower value. activity change, negative = inhibition, % at 7.5 µM (by protocol). actives 0.77% (n = 300,000);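 active = more than half of replicate wells show activity change below -50%, luminescence cut by over half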;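 note: luciferase reports HSF-1 transcriptional activity via heat shock element; 0% = median of DMSO wells and -100% = zero luminescence signal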
AHR activator: activates the human aryl hydrocarbon receptor | AID 2796 | activation, % at 5 µM | actives 2.5% (n = 320,000) | P35869 | AHR-responsive luciferase reporter cells, luminescence; in the data active = activation above about 47%;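 note: 0% = vehicle wells and 100% = reference agonist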
Numbers without * were called inactive. Only some compounds are listed: those with a hit (about 4.6% of all), similar ones and a draw of the others.

What do the screens show for `O=C(Nc1ccc(NC(=O)c2cc3ccccc3o2)cc1)c1ccco1`?
FXN GAA850 act: -0.4; HSF1 activator: -1.6; HSF1 inhib: 6.9; AHR activator: -1.8

How did N#CCCCC#Cc1ccc2c(c1)COc1c3ccccc3nn1-2 do in these assays?
FXN GAA850 act: -3.5; HSF1 activator: -69.2; HSF1 inhib: -64.4*; AHR activator: -9.3

What do the screens show for `Cc1cccc(NC(=O)NNC(=O)c2sccc2-n2cccc2)c1`?
FXN GAA850 act: 1.8; HSF1 activator: 4.8; HSF1 inhib: 2.5; AHR activator: 52.8*

Results for CC(=O)N1c2c(cc(Br)cc2S(=O)(=O)N2CCOCC2)CC1C (configuration not stated) ?
FXN GAA850 act: -1.0; HSF1 activator: 3.9; HSF1 inhib: 4.8; AHR activator: 3.1

Results for COc1ccc(/C(C)=N/Nc2nc3ccccc3nc2C)cc1OC ?
FXN GAA850 act: 4.3; HSF1 activator: -25.0; HSF1 inhib: -7.4; AHR activator: 77.1*

What do the screens show for `O=C1NC(=O)/C(=C\c2ccc(OCc3cccc(C(=O)O)c3)c(Cl)c2)N1`?
FXN GAA850 act: 7.4; HSF1 activator: -65.0; HSF1 inhib: -55.5*; AHR activator: 6.0

Results for O=[N+]([O-])c1ccc2nc(-c3ccc(Cl)cc3)[nH]c2c1 ?
FXN GAA850 act: 5.3; HSF1 activator: 79.8*; HSF1 inhib: 31.8; AHR activator: 20.5

What do the screens show for `Cn1c2c(c(=O)n(C)c1=O)C(CC(=O)Nc1ccccc1)C(=O)N2` (configuration not stated)?
FXN GAA850 act: 0.6; HSF1 activator: -73.0; HSF1 inhib: -67.0*; AHR activator: 0.6

Results for c1ccc(-n2nnnc2Oc2ccc(-n3ccnc3)cc2)cc1 ?
FXN GAA850 act: -3.3; HSF1 activator: -21.6; HSF1 inhib: -10.9; AHR activator: 72.2*

How did Fc1ccc(Sc2ccccc2CNC2=NCCN2)cc1 do in these assays?
FXN GAA850 act: -3.2; HSF1 activator: 55.3*; HSF1 inhib: 9.5; AHR activator: -0.3

What do the screens show for `CCCCCn1c(=O)[nH]c2cc(C(=O)NCc3ccccn3)ccc2c1=O`?
FXN GAA850 act: -0.7; HSF1 activator: -3.6; HSF1 inhib: -3.4; AHR activator: 12.1

How did Cc1cccc(NC(=S)N/N=C2\CC(C)(C)Oc3ccc(O)cc32)c1 do in these assays?
FXN GAA850 act: -1.4; HSF1 activator: 6.8; HSF1 inhib: 4.7; AHR activator: 44.8

What do the screens show for `CCn1nc(NC(=O)c2ccncc2)c2cc3ccc(C)cc3nc21`?
FXN GAA850 act: -0.1; HSF1 activator: -3.1; HSF1 inhib: -4.8; AHR activator: 11.7

How did CC(C)(C)NC(=O)CSc1nnc(SCC(=O)NC(C)(C)C)s1 do in these assays?
FXN GAA850 act: -0.2; HSF1 activator: -4.8; HSF1 inhib: -0.7; AHR activator: -2.8

Results for O=C(Nc1ccc(N2CCOCC2)cc1)c1cc(-n2cnnc2)ccc1Cl ?
FXN GAA850 act: -1.0; HSF1 activator: -3.1; HSF1 inhib: 3.0; AHR activator: -1.9

What do the screens show for `CCOC(=O)N1CCN(S(=O)(=O)c2ccc3c(c2)OCC(=O)N3)CC1`?
FXN GAA850 act: 1.4; HSF1 activator: -61.7; HSF1 inhib: -51.9*; AHR activator: 0.1

What do the screens show for `CCN(CC)c1ccc(NC(=O)c2cccnc2)cc1`?
FXN GAA850 act: 1.2; HSF1 activator: inconclusive; HSF1 inhib: 17.2; AHR activator: -0.1

How did C[C@@H]1CCCCO[C@@H](CN(C)Cc2ccc3c(c2)OCO3)[C@@H](C)CN([C@H](C)CO)C(=O)c2cc(NS(=O)(=O)c3ccccc3)ccc2O1 do in these assays?
FXN GAA850 act: -5.8

How did CCOC(=O)c1cccc(NC(=O)CSc2nc(N)cc(N)n2)c1 do in these assays?
FXN GAA850 act: -4.9; HSF1 activator: 55.2*; HSF1 inhib: 31.7; AHR activator: 6.1

Results for O=C(NCc1cccnc1)c1cc(-c2ccc(Cl)cc2)oc1C(F)(F)F ?
FXN GAA850 act: 1.2; HSF1 activator: 15.0; HSF1 inhib: -1.6; AHR activator: 7.3

What do the screens show for `Cc1ccc(-c2nc3ccc([N+](=O)[O-])cc3[nH]2)cc1`?
FXN GAA850 act: 1.4; HSF1 activator: 60.7*; HSF1 inhib: 49.8; AHR activator: 0.3

Results for O=C(Cn1cc(C(F)(F)F)ccc1=O)Nc1cc(S(=O)(=O)N2CCOCC2)ccc1Cl ?
FXN GAA850 act: -0.3; HSF1 activator: 2.1; HSF1 inhib: -1.8; AHR activator: -0.7

Results for CC(C)OC(=O)Cc1nc2sc(-c3ccccc3)cc2c(=O)[nH]1 ?
FXN GAA850 act: 1.8; HSF1 activator: 51.7*; HSF1 inhib: 28.1; AHR activator: 4.2
